The results in this text go back to PubChem BioAssay (NCI).

Compounds without any hit were thinned out: in the full panel of roughly 83,000, 20% have a hit.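 Each cell line was grown in a 96-well plate and treated with one concentration of compound for 48 hours. Values below 10 were considered active.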 Values without a mark were called inactive. Active and inactive are the calls of the source.

Some test systems named below: T-47D breast; BT-549 breast; MDA-MB-435 melanoma; SW-620 colon; MCF7 breast; HCT-116 colon; HCC-2998 colon; KM12 colon.
What all share (test): NCI-60 one-dose screen, 48 h (100 = growth as untreated, 0 = no growth, -100 = all killed)
Common to all, as to details: 10 µM unless noted

On to `CCOC(=O)c1ccc(N(CCC(=O)O)C(C)=O)cc1`, for which the growth in the assay on T-47D breast was 112%; in the assay with BT-549 breast, 94.9%; in the assay with MDA-MB-435 melanoma, 122%; in the assay on SW-620 colon, 106%; in the assay on MCF7 breast, 99.9%; with HCT-116 colon, 104%. Moreover, the values for the growth with HCC-2998 colon and in the assay with KM12 colon were 113% and 117%, respectively.

On to `O=C(Nc1cnc(C(F)(F)F)cn1)c1cc(Cl)ccc1O`, for which the growth with T-47D breast was -13.2% (active); in the assay on BT-549 breast, -21.3% (active); in the assay with MDA-MB-435 melanoma it was 5.89% (active); in the assay with SW-620 colon, 10.9%; in the assay with MCF7 breast it was 6.48% (active); in the assay with HCT-116 colon, 1.13% (active). Also, the growth was 14.6% in the assay with HCC-2998 colon and 3.91% (active) with KM12 colon.

With `Cc1ccc(C2CC(c3cccs3)=NN2c2ccc(S(N)(=O)=O)cc2)s1` (stereo unspecified), the growth with T-47D breast was 71.5%; with BT-549 breast, 102%; with MDA-MB-435 melanoma, 80.8%; in the assay on SW-620 colon it was 97.8%; in the assay with MCF7 breast, 77.3%; in the assay with HCT-116 colon it was 79.2%. Moreover, the values for the growth in the assay on HCC-2998 colon and in the assay with KM12 colon were 103% and 93.2%, respectively.

As for `NC(=O)Nc1ccc2ncnc(Nc3cccc(O)c3)c2c1`, the growth with T-47D breast is 76.6%; with BT-549 breast, 108%; in the assay with MDA-MB-435 melanoma, 101%; in the assay with SW-620 colon, 99.1%; with MCF7 breast, 97.3%; in the assay on HCT-116 colon, 109%. The growth in the assay on HCC-2998 colon was 102%; in the assay with KM12 colon, 96.1%.

For `CC(C)NC(=O)OCC#CCOC(=O)NC(C)C`, the growth with T-47D breast is 99.2%; with BT-549 breast, 95.7%; in the assay with MDA-MB-435 melanoma it was 110%; with SW-620 colon, 109%; in the assay with MCF7 breast, 94.4%; with HCT-116 colon it was 95.4%. The growth in the assay on HCC-2998 colon is 103%; in the assay with KM12 colon, 106%.

Consider `CCOC(=O)c1ccccc1SC(C[N+](=O)[O-])c1ccccc1` (stereo unspecified), for which the growth in the assay with T-47D breast is 60.6%; in the assay with BT-549 breast, 88.4%; in the assay with MDA-MB-435 melanoma, -58.1% (active); in the assay on SW-620 colon, 55.8%; with MCF7 breast, 1.05% (active); in the assay on HCT-116 colon it was 3.98% (active). The growth is 8.62% (active) in the assay with HCC-2998 colon and 91.6% in the assay on KM12 colon.

`COc1ccc(-c2nc(-c3ccccc3OCc3ccccc3OC)nc(C)c2C(C)=O)cc1`: the growth with T-47D breast is 61%; with BT-549 breast, 98.4%; with MDA-MB-435 melanoma, 90.4%; with SW-620 colon, 67.5%; in the assay on MCF7 breast, 83.8%; in the assay on HCT-116 colon, 66.4%. Moreover, the growth with HCC-2998 colon is 86.2%; in the assay on KM12 colon, 64.4%.

For `COCCn1c(Nc2ccc(C(=O)NO)cc2)nc2ccccc21`, the growth in the assay with T-47D breast is 35.3%; in the assay with BT-549 breast, 86.6%; with MDA-MB-435 melanoma, 46%; in the assay on SW-620 colon, 29.6%; in the assay with MCF7 breast, 61.4%; in the assay with HCT-116 colon, 19.4%. Further, the growth in the assay on HCC-2998 colon was 73.3%; with KM12 colon, 51.9%.

As for `CN(C)c1ccc(Nc2c3ccccc3nc3ccccc23)cc1`, the growth was 11.1% in the assay on T-47D breast; 44.5% in the assay with BT-549 breast; 19.4% in the assay on MDA-MB-435 melanoma; 13.6% with SW-620 colon; 5.1% (active) in the assay on MCF7 breast; 5.58% (active) in the assay with HCT-116 colon. Further, the growth in the assay on HCC-2998 colon was 0.72% (active); in the assay on KM12 colon, 18%.

With `CNCc1ccccc1CN(CC(=O)Nc1ccc2c(c1)CC1(C2)C(=O)Nc2ncccc21)C(=O)C(C)(C)C` (stereo unspecified), the growth in the assay on T-47D breast is 94.1%; with BT-549 breast, 96.3%; with MDA-MB-435 melanoma, 95.7%; in the assay with SW-620 colon, 97.4%; in the assay with MCF7 breast, 102%; in the assay on HCT-116 colon, 105%. For the same molecule, the results for the growth in the assay on HCC-2998 colon and with KM12 colon were 113% and 107%, respectively.

In the case of `O=C1CC2(O)CSc3nc(=O)cc(n32)N1` (stereo unspecified), the growth is 104% in the assay on T-47D breast; 107% in the assay with BT-549 breast; 100% in the assay on MDA-MB-435 melanoma; 112% with SW-620 colon; 96% in the assay with MCF7 breast; 106% in the assay on HCT-116 colon. The figures for the growth in the assay on HCC-2998 colon and with KM12 colon were 120% and 102%, respectively.

For the molecule `CCN(CC)c1ccc(C(=N)c2ccc(N(C)C)cc2)cc1`, the growth is -13.6% (active) with T-47D breast; 28.9% in the assay with BT-549 breast; 2% (active) in the assay on MDA-MB-435 melanoma; -18.6% (active) in the assay with SW-620 colon; 2.36% (active) in the assay with MCF7 breast; 1.67% (active) in the assay on HCT-116 colon. Also, the growth in the assay on HCC-2998 colon is 15.4%; in the assay on KM12 colon, -8.02% (active).

As to `COc1ccc2[nH]c(C(=O)OCc3ccc4c(Br)cc(Br)c(O)c4n3)cc2c1`, the growth was -51.9% (active) with T-47D breast; -88.2% (active) with BT-549 breast; -72.4% (active) in the assay on MDA-MB-435 melanoma; -72.8% (active) in the assay with SW-620 colon; -36.8% (active) with MCF7 breast; -74.8% (active) in the assay on HCT-116 colon. The growth was -77.7% (active) with HCC-2998 colon and -48.6% (active) in the assay on KM12 colon.

Regarding `Oc1[nH]c2ccc(Cl)cc2c1/C=c1/ccc2c(c1)N=C(c1ccc(F)cc1)N=2`, the growth in the assay with T-47D breast is 62.6%; in the assay with BT-549 breast it was 27.8%; with MDA-MB-435 melanoma, -44% (active); in the assay on SW-620 colon, 19.3%; with MCF7 breast, 10.6%; with HCT-116 colon, 9.48% (active). Further, the growth with HCC-2998 colon was 74%; in the assay with KM12 colon, 48.6%.

Take `Cc1ccc(NC(=O)Cn2nncc2CN2C(=O)CSC2=O)cc1C`: the growth with T-47D breast was 98.7%; in the assay on BT-549 breast, 98.8%; in the assay on MDA-MB-435 melanoma it was 100%; with SW-620 colon, 99.3%; in the assay with MCF7 breast, 92%; in the assay with HCT-116 colon it was 102%. For the same molecule, the growth in the assay with HCC-2998 colon was 92.5%; in the assay on KM12 colon it was 105%.

Take `CN(C)CCOc1nc2c3cccnc3cc(-c3cccc(Cl)c3)c2c2ncccc12`: the growth in the assay on T-47D breast was 20.1%; in the assay with BT-549 breast, 57.9%; with MDA-MB-435 melanoma it was -59.6% (active); with SW-620 colon, -44.3% (active); with MCF7 breast, -50% (active); with HCT-116 colon, -81.3% (active). The growth in the assay on HCC-2998 colon was -79.2% (active); in the assay with KM12 colon, 14.2%.

Consider `CCOC(C)(c1ccc(Cl)cc1)C1CCNCC1` (stereo unspecified), for which the growth with T-47D breast was 91.7%; in the assay on BT-549 breast it was 99.5%; with MDA-MB-435 melanoma, 109%; in the assay on SW-620 colon it was 79%; in the assay with MCF7 breast it was 94.8%; with HCT-116 colon, 97.8%. Moreover, the growth in the assay on HCC-2998 colon was 89.4%; with KM12 colon, 98.2%.

As for `C/C(=N\OC(=O)Nc1cccc(Cl)c1)c1ccccc1`, the growth in the assay on T-47D breast was 95.9%; in the assay on BT-549 breast, 105%; in the assay on MDA-MB-435 melanoma, 93.1%; with SW-620 colon, 95.3%; with MCF7 breast it was 88.1%; in the assay on HCT-116 colon, 103%. Besides, the growth is 116% in the assay with HCC-2998 colon and 109% in the assay with KM12 colon.

Consider `N#CC1=C(N)Oc2nc[nH]c(=O)c2C1c1cccs1` (stereo unspecified), for which the growth was 95.2% in the assay with T-47D breast; 103% with BT-549 breast; 101% in the assay on MDA-MB-435 melanoma; 102% in the assay with SW-620 colon; 97.1% in the assay with MCF7 breast; 106% in the assay on HCT-116 colon. The growth with HCC-2998 colon was 114%; in the assay with KM12 colon, 108%.

Turning to `CC(C)CC(NC(=O)C(CCCN=C(N)N)NC(=O)OCc1ccccc1)C(=O)NC(CNC(=O)/C=C/c1ccccc1)C(C)C` (stereo unspecified), the growth in the assay with T-47D breast is 96.2%; with BT-549 breast it was 107%; with MDA-MB-435 melanoma, 97.5%; with SW-620 colon, 105%; in the assay with MCF7 breast it was 91%; with HCT-116 colon it was 102%. Besides, the growth with HCC-2998 colon was 137%; in the assay on KM12 colon, 105%.

As for `CN1CCN(Cc2ccc(NC(=O)c3ccc(C#N)c(C#Cc4cnc(N)c5ncccc45)c3)cc2C(F)(F)F)CC1`, the growth in the assay with T-47D breast was 112%; with BT-549 breast, 103%; with MDA-MB-435 melanoma, 56%; in the assay with SW-620 colon, 23.4%; in the assay with MCF7 breast it was 16.3%; in the assay with HCT-116 colon, -10.5% (active). Moreover, the growth is 112% in the assay with HCC-2998 colon and 13.5% in the assay with KM12 colon.

For the molecule `O=C(OCc1ccc2c(Cl)cc(Cl)c(O)c2n1)c1cc2ccccc2[nH]1`, the growth in the assay with T-47D breast was -57.2% (active); in the assay on BT-549 breast, -76.3% (active); in the assay on MDA-MB-435 melanoma it was -89.4% (active); in the assay on SW-620 colon, -66.2% (active); in the assay with MCF7 breast, -35.7% (active); with HCT-116 colon it was -73.3% (active). For the same molecule, the growth is -73.1% (active) in the assay with HCC-2998 colon and -63.9% (active) in the assay on KM12 colon.

With `CNC(=O)c1cc(Oc2ccc(NC(=O)c3[nH]c(SC)nc3-c3ccc(F)cc3)cc2)ccn1`, the growth with T-47D breast was 37%; in the assay on BT-549 breast it was 85.3%; in the assay with MDA-MB-435 melanoma, 21.2%; in the assay on SW-620 colon it was 90.3%; in the assay on MCF7 breast, 66.4%; with HCT-116 colon, 62.9%. Also, the results for the growth in the assay on HCC-2998 colon and with KM12 colon were 96.9% and 19.4%, respectively.

For the molecule `C=CCN(CCOC(=O)c1ccc([N+](=O)[O-])cc1)CCOC(=O)c1ccc([N+](=O)[O-])cc1`, the growth is 90.5% in the assay on T-47D breast; 100% in the assay with BT-549 breast; 107% with MDA-MB-435 melanoma; 100% in the assay on SW-620 colon; 96.3% with MCF7 breast; 96.2% with HCT-116 colon. Moreover, the values for the growth with HCC-2998 colon and in the assay on KM12 colon were 105% and 103%, respectively.

`C/C(=N\OC(=O)Nc1ccccc1)c1ccccc1`: the growth with T-47D breast is 104%; in the assay with BT-549 breast it was 99.9%; in the assay on MDA-MB-435 melanoma, 95.1%; with SW-620 colon it was 98.2%; with MCF7 breast, 95%; in the assay on HCT-116 colon, 105%. Besides, the growth was 117% with HCC-2998 colon and 107% in the assay on KM12 colon.

On to `CNCCCNc1ccnc2cc(Cl)ccc12`, for which the growth was -5.41% (active) in the assay with T-47D breast; -10.3% (active) with BT-549 breast; -98% (active) with MDA-MB-435 melanoma; -23.3% (active) in the assay on SW-620 colon; 2.35% (active) in the assay on MCF7 breast; 3.6% (active) in the assay with HCT-116 colon. The growth in the assay on HCC-2998 colon was -78.6% (active); in the assay on KM12 colon, 0.517% (active).

In the case of `CCCCn1c(C)nc2ccc(Nc3nc(Cl)nc4nc[nH]c34)cc21`, the growth in the assay on T-47D breast is 33.9%; in the assay with BT-549 breast, 47.8%; in the assay with MDA-MB-435 melanoma it was 77.2%; in the assay on SW-620 colon, 78.6%; in the assay with MCF7 breast, 76.5%; in the assay on HCT-116 colon, 67.7%. Besides, the growth in the assay with HCC-2998 colon was 94%; in the assay on KM12 colon, 77.5%.
